Rows were chosen to be rich in hits. Some 1.3% of all compounds tested hit in one or more screens of this group.
LYPLA1 inh: counter-screen for PME1 inhibitors: inhibitors of human LYPLA1 | O75608 | recombinant LYPLA1, FP-Rh probe fluorescence polarization | inhibition, % at 5.9 µM | 0.16% of 320,000 active | AID 2174;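 active = inhibition above the mean of all tested compounds plus 3 SD, set per campaign, cut at about 14% in these data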;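 note: inhibitors block serine hydrolase probe labeling of LYPLA1 so polarization falls; 0% = enzyme with DMSO and 100% = wells lacking LYPLA1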
Target sequence (O75608 whole entry, looked up): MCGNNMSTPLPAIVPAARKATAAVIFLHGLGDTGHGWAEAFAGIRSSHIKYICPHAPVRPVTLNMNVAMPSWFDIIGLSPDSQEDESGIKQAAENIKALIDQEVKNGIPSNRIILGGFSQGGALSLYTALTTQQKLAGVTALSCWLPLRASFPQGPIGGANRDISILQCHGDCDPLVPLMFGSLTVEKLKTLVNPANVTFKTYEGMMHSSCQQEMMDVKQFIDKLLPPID
EBNA-1 inhibitor: blocks EBNA-1 binding to DNA; EBNA-1 DNA binding, fluorescence polarization; inhibition, % at 14.8 µM; 0.34% of 300,000 active; AID 1950; in the data active = inhibition above about 28%
PREPL inhibitor: inhibitors of human prolyl oligopeptidase-like enzyme PREPL | Q4J6C6 | recombinant PREPL, fluorescence polarization activity-based probe | inhibition, % at 5.96 µM | 0.68% of 320,000 active | AID 2751; in the data active = inhibition above about 43%;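 note: 0% = enzyme with DMSO and 100% = wells lacking enzyme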
LYPLA2 inh: counter-screen for PME1 inhibitors: inhibitors of human LYPLA2; O95372; 0.38% of 320,000 active; recombinant LYPLA2, FP-Rh probe fluorescence polarization; inhibition, % at 5.9 µM;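 active = inhibition above the screen-wide mean plus 3 SD, limit set per campaign, cut at about 26% in these data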;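 note: 0% = LYPLA2 with DMSO and 100% = wells lacking LYPLA2 enzyme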
Target sequence (O95372 whole entry, looked up): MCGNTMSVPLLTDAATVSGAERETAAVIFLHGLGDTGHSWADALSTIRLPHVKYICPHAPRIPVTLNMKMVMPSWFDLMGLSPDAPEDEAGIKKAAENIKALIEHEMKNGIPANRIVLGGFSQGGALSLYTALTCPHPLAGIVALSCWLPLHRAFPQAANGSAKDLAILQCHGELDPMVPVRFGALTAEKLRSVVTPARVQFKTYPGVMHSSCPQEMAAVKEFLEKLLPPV
ZTA counter: blocks Epstein-Barr virus ZTA, an EBNA-1 counter-screen; P03206; ZTA-DNA binding, fluorescence polarization; inhibition, % at 11 µM; 0.15% of 320,000 active; AID 2234; in the data active = inhibition above about 33%
LYPLA2 conf: LYPLA2 (human) inhibition, confirmation counter-screen | recombinant LYPLA2, FP-Rh probe fluorescence polarization | 72% of 1,100 active | shares compounds with LYPLA2 inh | inhibition, % at 5.9 µM | AID 2232;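 active = mean inhibition across replicates above the hit cutoff set in the primary screen, cut at about 26% in these data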;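 note: blocked labeling of the enzyme by serine hydrolase FP-Rh probe lowers polarization; 0% = enzyme with DMSO and 100% = wells lacking LYPLA2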
LYPLA2 gel ABPP: LYPLA2 (human) inhibition, late stage results | shares compounds with LYPLA2 inh | inhibition, % at 20 µM | AID 652029 | 30% of 150 active | rhLYPLA2 in mouse brain proteome, gel ABPP FP-Rh;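 active = inhibition of LYPLA2 enzyme probe labeling above about 50%, limit read from the data; inactive = inhibition below that limit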;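 note: loss of FP-Rh probe labeling of the LYPLA2 gel band measured as band density; 0% = DMSO only control band and 100% = blank gel background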
Numbers without * were called inactive; / = no result given.

SMILES	LYPLA1 inh	EBNA-1 inhibitor	PREPL inhibitor	LYPLA2 inh	ZTA counter	LYPLA2 conf	others
Cc1ccc(C(=O)COC(=O)c2ccc3c(c2)C(=O)N(c2cccc4ncccc24)C3=O)cc1C	-2.6	-11.0	12.4	30.3*	-7.2	35.7*
COC(=O)c1ccc(NC(=O)C(=O)N2CCN(C(=S)Nc3ccc(C)cc3)CC2)cc1	0.4	2.8	2.1	48.0*	-1.9	54.5*
COc1cc(/C=C2/NC(=O)N(Cc3ccccc3F)C2=O)ccc1Oc1ccc([N+](=O)[O-])cn1	-2.0	-4.0	2.5	62.0*	0.1	72.4*
Cc1nc(C)c(C(=O)NNC(=O)Nc2ccc(Cl)cc2)s1	1.4	-7.0	-7.1	-1.0	-7.6	/
c1ccc2c(c1)ccc1ccccc12	/	/	-1.6	/	/	/
CC(=O)N1CC2(NC(=O)c3ccccc3N2)c2ccccc21 (stereo not drawn)	0.2	9.2	-5.7	-2.4	6.1	/
COC(=O)c1ccc(NC(=O)C(=O)N2CCN(C(=S)Nc3ccc(OC)cc3)CC2)cc1	-2.4	8.2	-7.7	42.1*	-12.6	57.8*
O=C1C(Cl)=C(N2CCCC2)C(=O)N1c1ccccc1F	1.8	2.5	8.5	5.4	6.9	/
O=C1CC(c2ccc(Cl)cc2)CC(O)=C1C=NCc1ccc(Cl)c(Cl)c1 (stereo not drawn)	2.1	-14.1	3.7	26.7*	-6.0	57.9*	LYPLA2 gel ABPP=37.0
Cc1ccc(Nc2c([N+](=O)[O-])cc(C(=O)N3CC(=O)Nc4ccccc43)cc2[N+](=O)[O-])c(C)c1	0.3	0.7	-102.2	26.7*	-9.6	27.7*
Cc1ccc(OCC(=O)NCc2ccccc2)c([N+](=O)[O-])n1	3.3	8.3	3.5	54.3*	-1.6	-4.6
O=C(Nc1ccc([N+](=O)[O-])cc1)c1ccc(Cn2cc([N+](=O)[O-])cn2)cc1	-5.6	4.2	2.2	46.1*	21.0	48.9*
C[C@H](NC(=O)C1CCN(S(=O)(=O)c2ccccc2)CC1)C(=O)NCc1ccccn1	-1.1	0.8	1.7	4.3	2.1	/
COc1cccc(NC(=O)CN2C(=O)COc3ccc(S(=O)(=O)N4CCCCCC4)cc32)c1	1.3	-9.1	16.6	34.9*	-15.5	38.2*
Cc1nc2ccccc2n(CC(=O)Nc2cc(Cl)cc(Cl)c2)c1=O	-1.6	-16.4	-62.4	31.8*	15.1	42.4*
Cc1cc2c(cc1S(=O)(=O)NCCc1ccc(Cl)cc1)OCC(=O)N2	-3.2	9.3	-33.8	1.5	3.7	/
COc1cc(F)ccc1CN1CCC(n2nccc2NC(=O)C2CCOC2)CC1 (stereo not drawn)	1.8	7.7	-1.7	-1.0	15.0	/
COc1cc(/C=C(/C#N)c2ccccc2)ccc1Oc1ccc([N+](=O)[O-])cn1	-5.5	1.8	18.1	31.2*	-11.8	30.8*
Cc1cc(=O)oc2cc(Oc3ccc(C(N)=O)cc3[N+](=O)[O-])ccc12	3.6	0.0	29.1	33.1*	0.5	26.3*
COC(=O)[C@H](Cc1ccccc1)NC(=O)O[C@@H]1C(=O)c2cc(OC)ccc2O[C@H]1c1ccc(OC)c(Br)c1	0.0	2.0	-12.8	18.3	-1.4	/
O=C(O)c1ccc(N=Cc2nc(-c3ccco3)oc2O)cc1	1.1	-2.7	4.6	30.8*	3.1	36.7*
CCOC(=O)C1(C)C=C(Nc2ccc(C)cc2)C(=O)N1c1ccc(C)cc1 (stereo not drawn)	0.5	7.8	-5.3	26.8*	2.7	-1.9
O=Cc1cc(-c2ccccc2)[nH]c1-c1ccccc1	-2.8	-1.4	5.7	-0.3	-11.1	/
Cc1nc2ccccc2nc1OCC(=O)Nc1ccc2ccccc2c1	0.0	18.4	-11.4	32.5*	2.5	11.6
COc1cc(/C=C2\CCc3ccccc3C2=O)cc(OC)c1OC	3.0	-1.1	6.9	26.8*	0.2	18.0
SMILES	LYPLA1 inh	EBNA-1 inhibitor	PREPL inhibitor	LYPLA2 inh	ZTA counter	LYPLA2 conf	others
CC(C)Cc1cc(C(=O)N(C)C2CCCN(Cc3ccccc3F)C2)n(C)n1 (stereo not drawn)	2.1	-10.7	18.0	-0.8	9.5	/
COc1ccc(N2CCN(C(=O)CCNS(=O)(=O)c3cc(Br)cnc3N)CC2)cc1	0.9	1.8	15.0	31.9*	-19.9	23.7
COc1ccc(Cc2c(N)nc(N)nc2N)cc1	2.8	-13.4	13.0	-2.8	-11.0	/
CCN(CC)C(=O)CSc1nc2cc3c(cc2c(=O)n1CCCC(=O)NCc1ccc(OC)cc1)OCO3	1.0	-11.5	-33.5	3.7	-10.6	/
COc1ccc(/C=C(/NC(=O)c2ccco2)C(=O)N2CCOCC2)cc1	0.4	6.1	19.7	4.1	-8.0	/
CCOc1ccccc1OCCN1CCC(Cc2ccccc2)CC1	2.4	3.6	-0.3	17.3	-2.8	/
CN(C)c1ccc(C(CNS(=O)(=O)c2ccc3ccccc3c2)c2c[nH]c3ccccc23)cc1 (stereo not drawn)	-12.8	-0.9	32.6	-6.2	-4.2	/
O=C(Cc1ccc(S(=O)(=O)N2CCOCC2)s1)N1CCN(c2cccc(C(F)(F)F)c2)CC1	1.4	-2.8	15.3	39.5*	5.8	47.6*
O=C(NCCS(=O)(=O)N1CCN(c2ccccc2)CC1)C1CCCC1	-2.7	-5.7	5.1	1.8	-13.7	/
CC(C)(C)n1ncc2c(=O)n(CC(=O)N3CCCCCC3)cnc21	2.4	7.9	10.3	29.1*	-4.8	2.5
Cc1cc(C)c(C)c(S(=O)(=O)Nc2ccccc2C(=O)NCCCN2CCOCC2)c1C	-0.6	-0.2	-11.4	-2.6	-0.5	/
CC1Cc2cc(S(=O)(=O)N3CCC(C(=O)N4CCCCC4)CC3)ccc2N1C(=O)C1CC1 (stereo not drawn)	11.4	1.1	1.2	5.2	1.0	/
COc1ccccc1Oc1ccc2c(c1)C(=O)N(c1cccc(O)c1)C2=O	-8.7	-4.0	4.6	51.2*	0.1	50.8*	LYPLA2 gel ABPP=34.0
COc1ccc(N(C(=O)c2cnccn2)C(C(=O)NC2CCCCC2)c2cc(OC)c(OC)c(OC)c2)cc1 (stereo not drawn)	3.1	2.2	4.2	12.7	-5.6	/
CCn1c(SCC(=O)c2ccc(F)cc2)nnc1-c1ccoc1C	4.7	6.1	4.7	34.7*	-3.2	-2.6
Nc1ccc2nc(SCC(=O)Nc3ccc(N4CCOCC4)c(Cl)c3)sc2c1	-5.1	-3.9	17.1	1.9	-1.0	/
Cn1nccc1C(=O)N(CCN1CCCCC1)CC1CCCN(C2CCCC2)C1 (stereo not drawn)	-3.5	-1.1	1.4	-1.6	1.5	/
Fc1ccccc1COc1ccc(Br)cc1CNCc1ccncc1	-3.6	1.2	-11.4	27.0*	3.5	2.0
CCc1nn(-c2ccccc2)c(N)c1C#N	-0.4	3.8	11.5	1.3	9.3	/
CSCCC(NS(=O)(=O)c1cccc(C(F)(F)F)c1)C(=O)N(C)CCOc1ccc(Cl)cc1 (stereo not drawn)	-2.4	-12.2	-46.6	-4.8	-10.9	/
